# Experimental data as given in PubChem BioAssay.
# The source made the active and inactive calls. No rule for the calls is given here. Starred links: 1 amine or outer side, 2 acyl side, 3 side chain; linkers in the order of their positions; H or OH if unused. Positions of bridges follow the written chain, without caps; N, C: chain ends. Non-standard residues stand in square brackets, D forms with d. Residues, ends and D or L forms follow the SMILES beside them. ξ: configuration not given here. *: point of attachment. ΔAla(E,3-NHCONH2) = NC(=O)N/C=C(/N)C(=O)O; X1 = NC1=NCCC(C(N[*:1])C(=O)[*:2])N1; ξβ3hOrn = NCCCC(N)CC(=O)*; Dap = NC[CH](N)C(=O)O
# Tested on: Aerobactin synthetase IucA (Klebsiella pneumoniae hvKP1)
# Test: IucA enzyme inhibition, primary screen, biochemical, Spectrum library (AID 1346200);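 also: 100% = wells without compound and 0% = wells lacking enzyme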
# Details: malachite green pyrophosphate, A620, at 8 µM, stronger effect = lower value
row,Compound,activity remaining
1,CC(=O)Oc1cc2c(c(C)c1OC(C)=O)CC1OC13[C@@]2(C)CC[C@@]1(C)C2C[C@](C)(C(=O)O)CC[C@]2(C)CC[C@]31C (some centres undefined),101% (inactive)
2,CS(=O)(=O)OCCCCOS(C)(=O)=O,79.2% (inactive)
3,Nc1ccc(S(=O)(=O)Nc2ccc(Cl)nn2)cc1,112% (inactive)
4,N[C@H](Cc1ccccc1)C(=O)O,122% (inactive)
5,FC(F)(F)C(Cl)Br (centres undefined),106% (inactive)
6,COc1cc(C(C)=O)cc(OC)c1O,94.5% (inactive)
7,CC(=O)Oc1ccc2c(c1C(C)C)CCC1C(C)(C)CCC[C@]21C (some centres undefined),97.3% (inactive)
8,CN1C2CCC1CC(OC(=O)C(CO)c1ccccc1)C2 (centres undefined),108% (inactive)
9,COC(=O)Nc1nc2ccc(Sc3ccccc3)cc2[nH]1,114% (inactive)
10,CC[C@@H]1OC(=O)C[C@@H](O)[C@H](C)[C@@H](O[C@@H]2O[C@H](C)[C@@H](O)[C@H](N(C)C)[C@H]2O)[C@@H](CCN2C[C@H](C)C[C@H](C)C2)C[C@@H](C)C(=O)/C=C/C(C)=C\[C@@H]1CO[C@@H]1O[C@H](C)[C@@H](O)[C@@H](OC)[C@H]1OC,112% (inactive)
11,CC(=O)[C@H]1CCC2C3CCC4=CC(=O)CC[C@]4(C)C3CC[C@@]21C (some centres undefined),106% (inactive)
12,CC(=O)Oc1cccc(O)c1,114% (inactive)
13,COc1cc(/C=C/C(=O)/C=C(O)/C=C/c2ccc(O)c(OC)c2)ccc1O,103% (inactive)
14,CCCCN1CCCCC1C(=O)Nc1c(C)cccc1C (centres undefined),103% (inactive)
15,O=C(O[C@@H]1Cc2c(O)cc(O)cc2O[C@@H]1c1cc(O)c(O)c(O)c1-c1c([C@H]2Oc3cc(O)cc(O)c3C[C@H]2O)cc(O)c(O)c1O)c1cc(O)c(O)c(O)c1,119% (inactive)
16,CC(=O)OC1CCC2(O)CC1(C)CCC1C2CC1(C)C (centres undefined),107% (inactive)
17,O=c1cc(-c2ccccc2O)oc2cc(O)ccc12,100% (inactive)
18,OCc1ccccc1O,115% (inactive)
19,CC(=O)[C@H]1CCC2C3C[C@H](C)C4=CC(=O)CC[C@]4(C)C3[C@@H](O)C[C@@]21C (some centres undefined),101% (inactive)
20,Oc1cc(O)c2c(c1)O[C@H](c1cc(O)c(O)c(O)c1)[C@H](O)C2,116% (inactive)

row,Compound,activity remaining
1,NC(=O)c1ccccc1O,88.1% (inactive)
2,CCC(C)C(NC)C(=O)O (centres undefined),116% (inactive)
3,CC1(C)O[C@@H]2CC3C4C[C@H](F)C5=CC(=O)C=C[C@]5(C)[C@@]4(F)[C@@H](O)C[C@]3(C)[C@]2(C(=O)CO)O1 (some centres undefined),99.1% (inactive)
4,CN(C)/N=N/c1nc[nH]c1C(N)=O,107% (inactive)
5,C=C1CC[C@@]2(OC1)O[C@H]1CC3C4CC=C5C[C@@H](O)C[C@@H](O)[C@]5(C)C4CC[C@]3(C)[C@H]1[C@@H]2C (some centres undefined),113% (inactive)
6,CS(=O)(=O)CCCCN=C=S,101% (inactive)
7,CCOC(=O)[C@H](CCc1ccccc1)N[C@@H](C)C(=O)N1[C@H](C(=O)O)C[C@@H]2CCC[C@@H]21,103% (inactive)
8,"NCCCC(N)CC(=O)NCC1NC(=O)C(CO)NC(=O)C(N)CNC(=O)C(C2CCN=C(N)N2)NC(=O)/C(=C\NC(N)=O)NC1=O (stereo not drawn) (H-[Dap]S[Dap](ξβ3hOrn)[ΔAla(E,3-NHCONH2)][X1]; lactam 1-C; configuration not given here)",101% (inactive)
9,COc1ccc(-c2cc(=O)c3ccccc3o2)cc1,114% (inactive)
10,CC(C)(C)NCC(O)COc1cccc2c1C[C@H](O)[C@H](O)C2 (some centres undefined),103% (inactive)
11,CC1(C)C[C@@H](O)[C@]2(C)CC[C@]3(C)C(=CCC4[C@@]5(C)CC[C@H](O)[C@](C)(CO)C5CC[C@]43C)[C@@H]2C1 (some centres undefined),100% (inactive)
12,CC1(C)C=Cc2cc3ccc(=O)oc3cc2O1,119% (inactive)
13,CC(C)c1ccc2c(c1)CCC1[C@](C)(CN)CCC[C@]21C (some centres undefined),111% (inactive)
14,CC(=O)O[C@H]1CC2CCC3C(CC[C@@]4(C)C3C[C@H]([N+]3(C)CCCCC3)[C@@H]4OC(C)=O)[C@@]2(C)C[C@@H]1[N+]1(C)CCCCC1 (some centres undefined),124% (inactive)
15,CC1(C)C2CC[C@]3(C)C(C(=O)C=C4[C@@H]5C[C@@](C)(C(=O)O)CC[C@]5(C)CC[C@]43C)[C@@]2(C)CC[C@@H]1O (some centres undefined),126% (inactive)
16,COc1cc([C@@H]2c3cc4c(cc3C(OC3O[C@@H]5COC(C)O[C@H]5[C@H](O)[C@H]3O)C3COC(=O)[C@@H]32)OCO4)cc(OC)c1O (some centres undefined),102% (inactive)
17,COc1ccc(C[C@H](N)C(=O)N[C@@H]2[C@@H](CO)OC(n3cnc4c(N(C)C)ncnc43)[C@@H]2O)cc1 (some centres undefined),87.5% (inactive)
18,CCCCCCCCNC(C)C(O)c1ccc(SC(C)C)cc1 (centres undefined),114% (inactive)
19,CC(=O)OCC(=O)[C@@]12OC3(CCCC3)O[C@@H]1CC1C3CCC4=CC(=O)C=C[C@]4(C)[C@@]3(F)[C@@H](O)C[C@@]12C (some centres undefined),90.4% (inactive)
